Measured values: PubChem BioAssay AID489008 (National Center for Advancing Translational Sciences (NCATS), 2010)
Results filed as inconclusive are left out. Calls of active or inactive are those of the source. Calls come from the whole dose curve; as a rule, active = well fitted inhibition curve with a large enough effect; inconclusive = small, poorly fitted or top-dose-only effect; inactive = flat fitted curve, though single readings scatter.

target: Ferritin light chain (Equus caballus) (UniProt P02791); experiment: Confirmation Assay for Identification of Novel General Anesthetics; conditions: apoferritin 1-aminoanthracene fluorescence displacement; note: nearly all actives have a fitted effect of over 40% in size
Sequence (P02791 2-175 limits assumed): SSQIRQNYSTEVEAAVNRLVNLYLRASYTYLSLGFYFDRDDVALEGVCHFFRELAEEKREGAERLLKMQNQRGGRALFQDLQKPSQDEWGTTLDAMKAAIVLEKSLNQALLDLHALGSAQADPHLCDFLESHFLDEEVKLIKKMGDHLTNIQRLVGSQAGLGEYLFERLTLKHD
From the text: Anesthetic development has remained a largely empirical process. There are growing concerns about the cognitive effects of known general anesthetics and acceleration of the onset of neurodegenerative disease. The compounds' toxicity and multiple specific binding targets in the mammalian brain [4] has made them less attractive as drug leads. In this assay, a GABAergic mimetic model system, apoferritin and a profluorescent 1-aminoanthracene ligand (1-AMA), was used to construct a competitive binding assay for identification of novel general anesthetics. The assay was validated for 1-AMA using other known anesthetics, such as isoflurane (CID:3763) and propofol (CID: 4943), [6]. This particular BioAssay is a confirmation of followup compounds from primary screen AID:485281.
[1] S.L. Bianchi, T. Tran, C. Liu, S. Lin, Y. Li, J.M. Keller, R.G. Eckenhoff, and M.F. Eckenhoff, Brain and behavior changes in 12-month-old Tg2576 and nontransgenic mice exposed to anesthetics. Neurobiol Aging 29 (2008) 1002-10.
[2] Z. Xie, Y. Dong, U. Maeda, R.D. Moir, W. Xia, D.J. Culley, G. Crosby, and R.E. Tanzi, The inhalation anesthetic isoflurane induces a vicious cycle of apoptosis and amyloid beta-protein accumulation. J Neurosci 27 (2007) 1247-54.
[3] P. Honegger, and J.M. Matthieu, Selective toxicity of the general anesthetic propofol for GABAergic neurons in rat brain cell cultures. J Neurosci Res 45 (1996) 631-6.
[4] M.F. Eckenhoff, K. Chan, and R.G. Eckenhoff, Multiple specific binding targets for inhaled anesthetics in the mammalian brain. J Pharmacol Exp Ther 300 (2002) 172-9.
[5] C.A. Butts, J. Xi, G. Brannigan, A.A. Saad, S.P. Venkatachalan, R.A. Pearce, M.L. Klein, R.G. Eckenhoff, and I.J. Dmochowski, Identification of a fluorescent general anesthetic, 1-aminoanthracene. Proc Natl Acad Sci U S A 106 (2009) 6501-6.
[6] W.A. Lea, J. Xi, A. Jadhav, L. Lu, C.P. Austin, A. Simeonov, and R.G. Eckenhoff, A high-throughput approach for identification of novel general anesthetics. PLoS One 4 (2009) e7150.
Source: NIH Chemical Genomics Center [NCGC]
Assay Submitter: Roderic Eckenhoff, University of Pennsylvania
Screening Center PI: Christopher P. Austin, NIH
Probe Development: NIH Chemical Genomics Center [NCGC]
Three uL of reagents (free 1-AMA (50% saturated solution of 1-aminoanthracene
in PBS) in columns 3, 4 as negative control and 1-AMA/apoferritin mixture (10 uM horse-spleen apoferritin in 50% saturated 1-aminoanthracene in PBS) in columns 1, 2, 5-48) was dispensed into 1536-well Greiner black assay plates. Compounds (23 nL) were transferred via Kalypsys pintool equipped with 1,536-pin array (10 nL slotted pins, V&P Scientific, San Diego, CA). Titration of the positive control, propofol, were delivered via pin transfer from separate control plates to the 2nd column of each assay plate. The starting concentration of the control, dissolved in DMSO, was at 160 mM, followed by two-fold dilution points in duplicate, for a total of 16 concentrations. The plates were incubated for 10 min at room temperature, and then read on an EnVision HTS multilabel reader (Perkin-Elmer, Waltham, MA) (end point read, 3 min/plate) using Fura2 BFP excitation filter (380 nm, bandwidth 10 nm) and fluorescein emission filter (535 nm, bandwidth 25 nm) set. A LANCE/DELFIA dichroic mirror with a cutoff wavelength at 400 nm was used to maximize signal accuracy and strength. Vehicle-only plates, with DMSO being pin-transferred to the entire column 5-48 compound area, were inserted uniformly at the beginning and the end of each library in order to monitor for and record any shifts in the background. Activity was computed as the normalized fluorescence response relative to free 1-AMA and 1-AMA/apoferritin complex values. Concentration-effect relationships were derived by using curve fitting algorithms developed in-house (http://ncgc.nih.gov/pub/openhts/). […]
Potency is the fitted concentration of half-maximal effect.

Potency, active:
Oc1ccc(Cc2ncc(C(F)(F)F)cc2Cl)cc1 15.8 µM
O=C(CCC1CCCCC1)Nc1nccs1 39.8 µM
CCN1C(=O)N(c2ccc(Cl)cc2)C(C)=CC1(C)C 35.5 µM
c1cc2cn[nH]c2cc1NC1CCCCCC1 15.8 µM
CC1CCCN(C(=O)Nc2ccc(Br)cc2Cl)C1 (stereo not given) 28.2 µM
Cc1ccc(C(=O)COC(=O)c2ccc(Br)o2)cc1C 15.8 µM
CC1(COc2ccc(CC3SC(=O)NC3=O)cc2)CCCCC1 (stereo not given) 14.1 µM
C/C(=N\O)C(C)(C)Nc1ccc(Br)cc1 8.91 µM
O=C(CC1SCCNC1=O)Nc1ccc(Cl)c(Cl)c1 (stereo not given) 20 µM
Cc1ccc(-c2ccc(=O)n(Cc3ccc(F)cc3)n2)cc1 35.5 µM
Cc1ccc(O)c(N=Nc2ccccc2)n1 22.4 µM
O=C1NC2(CCCCCC2)Oc2ccccc21 20 µM
COc1ccc(OCCC(=O)NCC23CC4CC(CC(C4)C2)C3)cc1 6.31 µM
CC1Cc2ccccc2N1C(=O)COC(=O)c1cccnc1Cl (stereo not given) 15.8 µM
Nc1nc(SCc2ccc(Cl)cc2)ns1 12.6 µM
Fc1ccccc1CSc1nc2ccccc2[nH]1 15.8 µM
CC1CCCCC1NC(=O)COC(=O)c1ccc(N(C)C)cc1 (stereo not given) 11.2 µM
COc1ccc(CNc2ccc(C)c(C)c2)cc1 15.8 µM
CCN(CC)S(=O)(=O)c1ccc(C)c(C)c1 22.4 µM
CC(C)(Nc1ccccc1)C(=O)c1ccccc1 12.6 µM
O=C(COC(=O)C(O)c1ccccc1)NC12CC3CC(CC(C3)C1)C2 (stereo not given) 12.6 µM
Cc1ccc(NC2CCCN(C(=O)c3cccs3)C2)cc1C (stereo not given) 15.8 µM
COC1CCCCC1Nc1cc(C)cc(C)c1 (stereo not given) 31.6 µM
Nc1cc(C(F)(F)F)ccc1Nc1ccccc1 25.1 µM
O=C(CCN1CCN(CCO)CC1)Nc1ccc(C2CCCC2)cc1 31.6 µM
Cc1cc(C)n2nc(CC(=O)NC3CCCCCC3)nc2n1 8.91 µM
O=c1c2ccccc2nnn1Cc1ccccc1Cl 15.8 µM
O=C(CSc1ccccc1)N1CCc2ccccc21 20 µM
O=C(COC(=O)c1cccs1)NCC1CCCCC1 20 µM
CC1Cc2ccccc2N1C(=O)CSc1ccccc1 (stereo not given) 14.1 µM
Cc1ccc(NS(=O)(=O)N2CCOCC2)cc1Cl 12.6 µM
COC(=O)c1ccc(/C=N/OCC(=O)NC2CCCCCCC2)cc1 7.94 µM
Cc1ccc(CNC(=O)c2nnn(-c3cccc(C)c3)c2N)cc1 17.8 µM
Cc1ccc(C2=NN(CC(=O)NC(C)c3ccccc3)C(=O)CC2)cc1 (stereo not given) 31.6 µM
O=C(NC1C2CC3CC(C2)CC1C3)c1ccc2c(c1)OCO2 (stereo not given) 28.2 µM
CC(=O)Nc1ncc(Cc2cc(Cl)ccc2Cl)s1 15.8 µM
O=c1sc2ccccc2c(=O)n1Cc1ccccc1F 8.91 µM
Nc1nnc(CCC2CCCCC2)s1 10 µM
O=C(OCC(=O)C12CC3CC(CC(C3)C1)C2)c1ccccn1 14.1 µM
Oc1ccc(NCc2cccc(OCc3ccccc3)c2)cc1 15.8 µM
